The results in this text go back to the supplement of paper PMC6555819.

This assay deals with VDR:RXRa (NR concentration 270 nM, RXRa partner concentration 90 nM). As to the kind of experiment: PBM binding z-score (relative to random genomic background probes); higher = stronger binding; sequences stand for … in GC…GCGATTGACAGCGTAGAATGAAGG
Here is the method:
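Protein-binding microarray (Agilent 4x180K custom design, double-stranded 60-nt probes: 5' GC cap, 34-nt variable region, 24-nt constant primer region; full probe sequence given). Purified or IVT nuclear receptor:RXRα heterodimers (3:1 NR:RXRα, mostly 270:90 nM) or homodimers were incubated for 1 h in PBS with 2% milk and no ligand, then detected with Alexa488 antibodies. Fluorescence from o1-orientation probes (~5 replicates averaged) was converted to z-scores against 500 random hg19 background probes. Variable regions are seed direct-repeat (DR0–DR5) sites, all their single-nucleotide variants and half-site ablations.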
Sequence AATACAGGGTCATCGTAGGCCGGAGTACGCACAG came in with a PBM binding z-score of 4.89.

The sequence ACTATTAGTTGAGACGAGGGCAACCGCTAGGTTG registered a PBM binding z-score of 0.628.

In turn, TCTCGGAGCACACGAAGGTCAGAGCTTTCCAGAG had a PBM binding z-score of 0.634.

Regarding TTATCAAGGTGAAGGTCGTTGATCCCTCTGTAGA, the PBM binding z-score was determined as 1.55.

For the sequence TAGCCTTGGTCATGCGGGCCAGTATAGTGTCGGC, the PBM binding z-score was -0.724.

With AGAACGAGGGCACGCTGAGTCGATAGCAGAGTAG, the PBM binding z-score is 0.908.

On to GGAACGAGGGCAAGTTGATGGCAGAGTTTGATGG, for which the PBM binding z-score was found to be 0.912.

In the case of CCTAGCAGGCCAATGTGGGTCACTCAAGGCTTGA, the PBM binding z-score was 1.02.

For the sequence TCGAGTAGGTTAGGGGTATTCAGAATGGCGTCGA, the PBM binding z-score stood at 0.154.

The sequence CAAACTAGGTCAAGAGGTAAAAGTCCGCTTCCCG registered a PBM binding z-score of 2.17.

CCTTACGGGTCATTGACAGGTTATAGCATTTGGA gave a PBM binding z-score of 4.11.

For the sequence ATCTCTAGGTAAAGATAGTTCAGAGAATGCAAAT, the PBM binding z-score came to 0.478.

As to CCTCGGAGGACAGATGGTCAGAGCTGTCCGCTTT, the PBM binding z-score is -0.581.

Regarding ATCCAAAGGTCGAAGGTGAGTATACCCACCCGAA, the PBM binding z-score is 3.15.

CCTCGGAGGACAAAAGGAGGTCAGAGCTGCCAGA registered a PBM binding z-score of 1.97.

For the sequence ATCTCTAGGTAACACGTTCAGTGAAAGAGAGGAC, the PBM binding z-score is 0.339.

In turn, CGAACGAGGGCATGAGTTGAGAGCAAATGCCGAT displayed a PBM binding z-score of 1.01.

As to TCCATTAGTTGAAGGGCAACCGACGAGTCCGTTT, the PBM binding z-score is 1.02.

Turning to CCTCCAAGGTCAATGCTAGGTCAGTGAAAGCATT, the PBM binding z-score amounted to 4.74.

With ACAGACAGGTGAGTGAAGTTAACTCAGCTGGACG, the PBM binding z-score was -0.576.

Consider GCGACTGTGGCATCAGCAGGTTACCATAACTTAA, for which the PBM binding z-score was -0.319.

With CCGAGTGGGGCAAAGGTTACCATACTCAGTACGA, the PBM binding z-score stood at 1.49.

Sequence CGTCCAAGGTCAAGGTCAGAGAAAGAGACTCGAA returned a PBM binding z-score of 4.57.

As for GCTGCTAGGTCAGGTTGTTCAGCTAACGGGTACG, the PBM binding z-score came out at 0.65.

Regarding TGAATGAGATTATAAGATCAGGGAACGTTGCAAA, the PBM binding z-score is -0.491.

For CCGAGTAGGTCATGGGGCATTCAGGCAACGGTGA, the PBM binding z-score amounted to 2.27.

As for ACAGACAGGTGATGAAGGTAGCTCAGGCTATCAT, the PBM binding z-score was -0.287.

With GCTATTAGTTGAAAGGGGAACCGAATGATTCTCG, the PBM binding z-score was -0.142.

Consider CCGACTGGGGCAGAATGGTTACCATACCATCCGG, for which the PBM binding z-score is -0.638.

Regarding GCTGCTAGGTCCGGTTGGTCAGCTAACGGGTACG, the PBM binding z-score is -0.965.

Sequence ACTACCAGGCCAAGTTTGGGTCACTCAAACAAAG registered a PBM binding z-score of 1.08.

CCGACTGGGGCAAGGTTGCCATAACGCACAGCCA: the PBM binding z-score was -0.351.

Sequence TCGCGGAGGACACGAAAGGTCAGAGCTCGACATC came in with a PBM binding z-score of 3.13.

As to CAAACTAGGTCAAGAGGTTAAAGTCCGCTTCCCG, the PBM binding z-score was found to be 4.18.

In turn, TCATAAAGGTAAACAGGTGAAAGTCCGTAAGTTA returned a PBM binding z-score of 1.64.

Consider CGGCCAAGGTCAAGGTCAGTGAAAGAGACTCGAA, for which the PBM binding z-score worked out at 4.68.

On to CGTCCAAGGTCAGCAAGTCAGTGAAAGCGACGTG, for which the PBM binding z-score is 2.93.

Sequence CCTATTAGTTGACCATAAGGGCAACCGCAGCTCG yielded a PBM binding z-score of 0.982.

Turning to ATATGTAGGTTAGCTGGGGTCAATCAGACTAGGC, the PBM binding z-score was found to be 5.46.

Sequence TCATATAAGTAATACAGGTGAAAGTCGGCATCTA gave a PBM binding z-score of 1.16.
